# Reference: PubChem BioAssay (NCI)
# “And” between values parts separate entries of the source, which are not always exact repeats. Equal entries are not always repeated. Compounds without any hit were thinned out: in the full panel of roughly 83,000, 20% have a hit.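 In brief: 96-well plates, 48 h treatment, single concentration, percent growth endpoint.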 The source made the active and inactive calls. Rule for the calls: active = growth percent below 10; inactive = the rest.
# System: HL-60(TB) leukemia
# Assay: NCI-60 one-dose screen, 48 h (100 = growth as untreated, 0 = no growth, -100 = all killed)
# Conditions: 10 µM unless noted
row,Structure (SMILES),growth
1,C=C[C@]1(C)C=C2C(=O)[C@@]3(O)OC(=O)[C@@]4(CCCC(C)(C)[C@H]34)[C@@]2(O)CC1,-25% (active)
2,CCN(C)CCCOc1ccc(/C(=C(\C)Cc2cccc(OC)c2)c2ccc(OC(C)=O)cc2)cc1,100% (inactive)
3,CCOC(=O)NC(N)=O,92.4% (inactive)
4,C#Cc1nc2ccccc2c(=O)[nH]1,-42.4% (active)
5,COc1ccc(-c2nc(SCCC(C)C)nc(Nc3ccc(F)c(Cl)c3)c2C#N)cc1,107% (inactive)
6,O=C1c2ccccc2C(=O)c2c(NCCNCCO)ccc(NCCNCCO)c21,64.9% (inactive) and 11.4% (inactive) and 2.46% (active)
7,O=C1CCc2c(sc3[nH]c(=S)n(-c4ccc(OC(F)(F)F)cc4)c(=O)c23)C1,39.7% (inactive)
8,COC(=O)c1c2c(c(C)[n+]([O-])c1C)C(=O)C(NCc1ccc(O)cc1)=CC2=O,-8.85% (active)
9,CCOC(=O)c1sc2ncc(-c3ccc(OC)cc3)n2c1C,86.5% (inactive)
10,CCN(CC)CCCN1C(=O)c2c(c(C)c3c(oc4cc(O)ccc43)c2C)C1=O,-47.9% (active)
11,COc1ccc(CC(C#N)c2ccc(Cl)cc2)cc1 (stereo not given),84% (inactive)
12,O=C1c2cc(Cl)ccc2S(=O)(=O)c2c(NCCCNCCO)nc3ccccc3c21,-27% (active)
13,CCN(CC)c1ccc2c(cc1=O)[C@@H](NC(C)=O)CCc1cc(OC)c(OC)c(OC)c1-2,-56.8% (active)
14,CC(C)NCCCNC1=C(Cl)C(=O)c2ccccc2C1=O,11.5% (inactive)
15,CC1Cc2ccccc2N1C(=O)c1ccc(C(=O)c2ccccc2)cc1 (stereo not given),-11.1% (active)
16,CC(C)C(NC(=O)CN)C(=O)O (stereo not given),94.9% (inactive) and 98.7% (inactive)
17,Clc1ccc(/C=C/c2ccc3ccccc3n2)cc1,-14.2% (active) and 77.3% (inactive) and 60.8% (inactive)
18,CC(=O)[C@H]1CC[C@H]2[C@@H]3C[C@H](C)C4=CC(=O)CC[C@]4(C)[C@H]3C(=O)C[C@]12C,79.7% (inactive)
19,Nc1ccccc1SC(CC(=O)c1ccccc1)c1ccc([N+](=O)[O-])cc1 (stereo not given),95.8% (inactive) and 74.9% (inactive)
20,N#CC1=C(N)Oc2c(ccc3ccccc23)C1c1ccc([N+](=O)[O-])cc1 (stereo not given),69.9% (inactive)

row,Structure (SMILES),growth
1,CC(=O)c1c(-c2ccc(OC(F)(F)F)cc2)nc2ccccn12,115% (inactive)
2,Oc1c(Cl)cc(Cl)c2cccnc12,56.4% (inactive) and 5.89% (active)
3,COc1ccc(-c2nc(-c3ccccn3)c(-c3ccccn3)n2CC(C)C)cc1OC1CCCC1,-43.5% (active)
4,COc1cc(Nc2nc3ccccc3nc2NS(=O)(=O)c2ccc(NC(=O)c3ccc(C)c(OC)c3)cc2)cc(OC)c1,74.8% (inactive) and 26.7% (inactive)
5,Clc1cccc(-c2cc(-c3ccc4c(c3)OCCO4)[nH]n2)c1,15.2% [25 µM] (inactive)
6,O=C(O)c1cn(C2CC2)c2cc(N3CCN(C(=O)N(c4ccccc4)c4nc(-c5ccccc5)cs4)CC3)c(F)cc2c1=O,-39.9% (active)
7,O=C1N[C@@H]2NC(=[N+]3CCOCC3)N[C@@H]2N1,98% (inactive)
8,CCN(CC)CCCC(C)Nc1nc(-c2ccc(OC)cc2)nc2cc(Cl)ccc12 (stereo not given),51.8% (inactive)
9,Cc1ccc(C(=O)N2C/C(=C/c3ccccc3)C(=O)/C(=C/c3ccccc3)C2)cc1,73.7% (inactive)
10,O=C(Nc1ccc(-n2ccc3c(NC(=O)c4ccccc4)nccc32)cc1)Nc1cccc(C(F)(F)F)c1,63.8% (inactive)
11,CCN(CC)CCOc1ccc(-c2nc3cc(Cl)ccc3s2)cc1,-74.2% (active)
12,C[C@H](c1nc2ccc(N)cc2[nH]1)[C@H]1CC[C@H]2[C@@H]3CCC4=CC(=O)CC[C@]4(C)[C@H]3CC[C@]12C,-50.2% (active)
13,CCSc1nnc2c3cc(Br)ccc3n(C)c2n1,110% (inactive)
14,Cn1ccnc1C(=O)C(=O)Nc1ccc(CC(=O)Nc2ccccc2)cc1,107% (inactive)
15,COc1cc(/C=C/C(=O)c2ccc(O)c(CN3CCN(c4cc5c(cc4F)c(=O)c(C(=O)O)cn5C4CC4)CC3)c2)cc(OC)c1OC,7.35% (active)
16,CCCNc1ccc(C2=NCCCN2)cc1,95.5% (inactive)
17,OCCN1CCN(CCO)CC1,108% (inactive) and 102% (inactive) and 96.2% (inactive)
18,COc1cc(-n2cc(-c3cc(O)c(C/C=C(\C)CCC=C(C)C)c(O)c3)nn2)cc2c1O[C@]1(C)CC[C@@H](O)C(C)(C)[C@H]1C2,-13.9% (active)
19,CCOC(=O)NCCc1nc2c([nH]1)c(=O)n(C)c(=O)n2C,124% (inactive)
20,C=C1C(=O)O[C@H]2[C@H]1CC/C(COC(=O)CSCCSCC(=O)OC/C1=C/CC[C@@]3(C)O[C@H]3[C@H]3OC(=O)C(=C)[C@@H]3CC1)=C\CC[C@@]1(C)O[C@@H]21,-58.8% (active)
